What all share (assay): PBM; 200 nM protein, PBS
Common to all, as to conditions: dsDNA, one strand shown

Assay [1] addresses ALX1 (Homo sapiens, UniProt Q15699 118-204, L144V).
For assay [2], the target named is ALX3 (Homo sapiens, UniProt O95076 139-225, N203Q).
Assay [3] concerns the target ALX1 (Homo sapiens, UniProt Q15699 118-204, L144R).
Assay [4] addresses ALX3 (Homo sapiens, UniProt O95076 139-225).
In assay [5] the target is ALX3 (Homo sapiens, UniProt O95076 139-225, L168Q).
In assay [6] the target is ALX3 (Homo sapiens, UniProt O95076 139-225, L168V).
Assay [7] deals with ALX1 (Homo sapiens, UniProt Q15699 118-204).
The target in assay [8] is ALX3 (Homo sapiens, UniProt O95076 139-225, N203S).
Assay [9] addresses PRRX1 (Homo sapiens, UniProt P54821 80-166).
The target in assay [10] is HOXB6 (Homo sapiens, UniProt P17509 132-218).
Assay [11] addresses VAX1 (Homo sapiens, UniProt Q5SQQ9 86-172, K157R).
Assay [12] addresses T1, PAX4 (Homo sapiens, UniProt O43316 9-242, R200K).
T1 sequence: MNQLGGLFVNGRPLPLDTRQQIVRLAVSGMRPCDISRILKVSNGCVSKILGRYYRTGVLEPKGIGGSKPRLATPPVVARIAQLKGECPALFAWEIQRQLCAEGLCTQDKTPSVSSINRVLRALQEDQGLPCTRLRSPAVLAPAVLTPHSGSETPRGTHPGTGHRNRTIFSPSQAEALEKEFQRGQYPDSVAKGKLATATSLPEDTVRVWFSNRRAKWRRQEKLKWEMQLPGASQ

The target in assay [13] is T2, PAX4 (Homo sapiens, UniProt O43316 9-242).
T2 sequence: T1 sequence with K192R

The target in assay [14] is T3, PAX4 (Homo sapiens, UniProt O43316 9-242, R200Q).
T3 sequence: T1 sequence with K192Q

In assay [15] the target is T4, PAX4 (Homo sapiens, UniProt O43316 9-242, F177V).
T4 sequence: T1 sequence with F169V, K192R

Assay [16] addresses T5, PAX4 (Homo sapiens, UniProt O43316 9-242, F177Y).
T5 sequence: T1 sequence with F169Y, K192R

Assay [17] addresses T6, PAX4 (Homo sapiens, UniProt O43316 9-242, R227W).
T6 sequence: T1 sequence with K192R, R219W

Assay [18] has as its target HOXA4 (Homo sapiens, UniProt Q00056 201-287, W262F).

Substitutions are numbered along the chain they refer to.

Chain of HOXA4 (Q00056 201-287 W262F): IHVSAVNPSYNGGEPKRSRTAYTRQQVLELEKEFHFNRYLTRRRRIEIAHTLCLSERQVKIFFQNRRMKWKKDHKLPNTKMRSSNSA
Chain of ALX1 (Homo sapiens, UniProt Q15699 118-204, L144V) (Q15699 118-204 L144V): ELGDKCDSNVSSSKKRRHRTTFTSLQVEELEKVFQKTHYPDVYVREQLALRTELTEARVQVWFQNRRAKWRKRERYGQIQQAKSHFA
Chain of ALX3 (Homo sapiens, UniProt O95076 139-225, N203S) (O95076 139-225 N203S): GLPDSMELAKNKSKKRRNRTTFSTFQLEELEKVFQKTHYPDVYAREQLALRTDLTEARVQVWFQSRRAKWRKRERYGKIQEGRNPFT
Chain of ALX3 (Homo sapiens, UniProt O95076 139-225) (O95076 139-225): as the sequence (O95076 139-225 N203S) above, with S65N counted along it
Chain of ALX3 (Homo sapiens, UniProt O95076 139-225, L168V) (O95076 139-225 L168V): as the sequence (O95076 139-225 N203S) above, with L30V, S65N counted along it
Chain of ALX3 (Homo sapiens, UniProt O95076 139-225, N203Q) (O95076 139-225 N203Q): as the sequence (O95076 139-225 N203S) above, with S65Q counted along it
Chain of PRRX1 (P54821 80-166): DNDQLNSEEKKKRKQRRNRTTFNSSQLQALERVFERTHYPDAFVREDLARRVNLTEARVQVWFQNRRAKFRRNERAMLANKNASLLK
Chain of ALX1 (Homo sapiens, UniProt Q15699 118-204, L144R) (Q15699 118-204 L144R): as the sequence (Q15699 118-204 L144V) above, with V27R counted along it
Chain of ALX1 (Homo sapiens, UniProt Q15699 118-204) (Q15699 118-204): as the sequence (Q15699 118-204 L144V) above, with V27L counted along it
Chain of VAX1 (Q5SQQ9 86-172 K157R): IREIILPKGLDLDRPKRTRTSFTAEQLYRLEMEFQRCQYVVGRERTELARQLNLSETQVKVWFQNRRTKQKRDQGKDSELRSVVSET
Chain of ALX3 (Homo sapiens, UniProt O95076 139-225, L168Q) (O95076 139-225 L168Q): as the sequence (O95076 139-225 N203S) above, with L30Q, S65N counted along it
Chain of HOXB6 (P17509 132-218): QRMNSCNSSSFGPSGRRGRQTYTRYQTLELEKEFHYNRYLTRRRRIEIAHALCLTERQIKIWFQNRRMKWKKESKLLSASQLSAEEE

Consider CGGTCGGC, for which the binding signal was 6.28 upbm affinity estimate (log intensity, higher = more binding, comparable within an allelic series) in assay [1]; 7.66 upbm affinity estimate (log intensity, higher = more binding, comparable within an allelic series) in assay [2]; 6.31 upbm affinity estimate (log intensity, higher = more binding, comparable within an allelic series) in assay [3]; 7.68 upbm affinity estimate (log intensity, higher = more binding, comparable within an allelic series) in assay [4]; 7.79 upbm affinity estimate (log intensity, higher = more binding, comparable within an allelic series) in assay [5]; 7.75 upbm affinity estimate (log intensity, higher = more binding, comparable within an allelic series) in assay [6]. In addition, the binding signal in assay [7] was 6.46 upbm affinity estimate (log intensity, higher = more binding, comparable within an allelic series); in assay [8], 7.69 upbm affinity estimate (log intensity, higher = more binding, comparable within an allelic series).

For the sequence CGTGCACG, the binding signal in assay [9] is 9.56 upbm affinity estimate (log intensity, higher = more binding, comparable within an allelic series).

Take CACGGGCC: the binding signal in [2] was 7.64 upbm affinity estimate (log intensity, higher = more binding, comparable within an allelic series); in assay [4] it was 7.66 upbm affinity estimate (log intensity, higher = more binding, comparable within an allelic series); in assay [5], 7.64 upbm affinity estimate (log intensity, higher = more binding, comparable within an allelic series); in assay [6], 7.58 upbm affinity estimate (log intensity, higher = more binding, comparable within an allelic series); in [8], 7.68 upbm affinity estimate (log intensity, higher = more binding, comparable within an allelic series).

As for ATAATGGG, in [10], the binding signal was 11.8 upbm affinity estimate (log intensity, higher = more binding, comparable within an allelic series).

As to CCGGTGGC, the binding signal is 6.52 upbm affinity estimate (log intensity, higher = more binding, comparable within an allelic series) in assay [1]; 6.41 upbm affinity estimate (log intensity, higher = more binding, comparable within an allelic series) in assay [3]; 6.47 upbm affinity estimate (log intensity, higher = more binding, comparable within an allelic series) in assay [7]; 7.27 upbm affinity estimate (log intensity, higher = more binding, comparable within an allelic series) in assay [11].

As for GCGACGCC, the binding signal in assay [11] was 7.22 upbm affinity estimate (log intensity, higher = more binding, comparable within an allelic series).

As for AGCCGACA, the binding signal in [9] is 9.49 upbm affinity estimate (log intensity, higher = more binding, comparable within an allelic series).

Consider AGTCCCGG, for which the binding signal in [12] was 9.42 upbm affinity estimate (log intensity, higher = more binding, comparable within an allelic series); in [13], 9.48 upbm affinity estimate (log intensity, higher = more binding, comparable within an allelic series); in assay [14], 9.44 upbm affinity estimate (log intensity, higher = more binding, comparable within an allelic series); in [15], 9.3 upbm affinity estimate (log intensity, higher = more binding, comparable within an allelic series); in [16], 9.36 upbm affinity estimate (log intensity, higher = more binding, comparable within an allelic series); in assay [17], 9.43 upbm affinity estimate (log intensity, higher = more binding, comparable within an allelic series).

For CCTACGGA, the binding signal in assay [11] was 7.03 upbm affinity estimate (log intensity, higher = more binding, comparable within an allelic series); in assay [10], 8.95 upbm affinity estimate (log intensity, higher = more binding, comparable within an allelic series).

Turning to CCGCCTCC, the binding signal in assay [12] is 9.24 upbm affinity estimate (log intensity, higher = more binding, comparable within an allelic series); in assay [13] it was 9.34 upbm affinity estimate (log intensity, higher = more binding, comparable within an allelic series); in assay [14], 9.3 upbm affinity estimate (log intensity, higher = more binding, comparable within an allelic series); in [15] it was 9.19 upbm affinity estimate (log intensity, higher = more binding, comparable within an allelic series); in assay [16], 9.18 upbm affinity estimate (log intensity, higher = more binding, comparable within an allelic series); in assay [17], 9.29 upbm affinity estimate (log intensity, higher = more binding, comparable within an allelic series). Besides, the binding signal in [9] was 9.06 upbm affinity estimate (log intensity, higher = more binding, comparable within an allelic series).

As to CAGAGCCG, the binding signal in [10] is 9 upbm affinity estimate (log intensity, higher = more binding, comparable within an allelic series).

For the sequence ACGGGGGC, the binding signal in [2] is 7.66 upbm affinity estimate (log intensity, higher = more binding, comparable within an allelic series); in assay [4], 7.79 upbm affinity estimate (log intensity, higher = more binding, comparable within an allelic series); in assay [5], 7.65 upbm affinity estimate (log intensity, higher = more binding, comparable within an allelic series); in assay [6], 7.65 upbm affinity estimate (log intensity, higher = more binding, comparable within an allelic series); in [8], 7.62 upbm affinity estimate (log intensity, higher = more binding, comparable within an allelic series).

With CACCCCCG, in [18], the binding signal was 9.77 upbm affinity estimate (log intensity, higher = more binding, comparable within an allelic series).

With AGCCCGGG, the binding signal in [12] is 9.12 upbm affinity estimate (log intensity, higher = more binding, comparable within an allelic series); in assay [13] it was 8.95 upbm affinity estimate (log intensity, higher = more binding, comparable within an allelic series); in [14], 9.17 upbm affinity estimate (log intensity, higher = more binding, comparable within an allelic series); in assay [15], 9.12 upbm affinity estimate (log intensity, higher = more binding, comparable within an allelic series); in [16] it was 9.07 upbm affinity estimate (log intensity, higher = more binding, comparable within an allelic series); in assay [17], 9.13 upbm affinity estimate (log intensity, higher = more binding, comparable within an allelic series). Also, the binding signal in assay [11] was 6.72 upbm affinity estimate (log intensity, higher = more binding, comparable within an allelic series).

For the sequence CCCAACGG, the binding signal is 6.54 upbm affinity estimate (log intensity, higher = more binding, comparable within an allelic series) in assay [1]; 6.52 upbm affinity estimate (log intensity, higher = more binding, comparable within an allelic series) in [3]; 6.46 upbm affinity estimate (log intensity, higher = more binding, comparable within an allelic series) in [7]; 10 upbm affinity estimate (log intensity, higher = more binding, comparable within an allelic series) in [18].

CAGCCCCC: the binding signal in assay [18] was 9.62 upbm affinity estimate (log intensity, higher = more binding, comparable within an allelic series); in [11], 7.13 upbm affinity estimate (log intensity, higher = more binding, comparable within an allelic series).

Take CGCACTTA: the binding signal was 8.31 upbm affinity estimate (log intensity, higher = more binding, comparable within an allelic series) in assay [1] and 8.83 upbm affinity estimate (log intensity, higher = more binding, comparable within an allelic series) in [7].

CGCCTACC: the binding signal in assay [9] is 8.83 upbm affinity estimate (log intensity, higher = more binding, comparable within an allelic series).

Take ACGCCCGG: the binding signal in [10] is 9.06 upbm affinity estimate (log intensity, higher = more binding, comparable within an allelic series).

For CGGCGCCG, the binding signal in assay [9] is 9.48 upbm affinity estimate (log intensity, higher = more binding, comparable within an allelic series).

Consider CACTTAGC, for which, in assay [9], the binding signal was 11.8 upbm affinity estimate (log intensity, higher = more binding, comparable within an allelic series).

Regarding GCTGGGCC, the binding signal in assay [12] is 9.06 upbm affinity estimate (log intensity, higher = more binding, comparable within an allelic series); in assay [13], 9.06 upbm affinity estimate (log intensity, higher = more binding, comparable within an allelic series); in [2] it was 7.66 upbm affinity estimate (log intensity, higher = more binding, comparable within an allelic series); in assay [14] it was 9.13 upbm affinity estimate (log intensity, higher = more binding, comparable within an allelic series); in assay [15], 8.94 upbm affinity estimate (log intensity, higher = more binding, comparable within an allelic series); in [4], 7.62 upbm affinity estimate (log intensity, higher = more binding, comparable within an allelic series). The binding signal in assay [16] was 9.03 upbm affinity estimate (log intensity, higher = more binding, comparable within an allelic series); in [5], 7.58 upbm affinity estimate (log intensity, higher = more binding, comparable within an allelic series); in [6], 7.61 upbm affinity estimate (log intensity, higher = more binding, comparable within an allelic series); in assay [17], 9.05 upbm affinity estimate (log intensity, higher = more binding, comparable within an allelic series); in assay [8], 7.64 upbm affinity estimate (log intensity, higher = more binding, comparable within an allelic series).

In the case of ACGCCGGC, the binding signal was 9.13 upbm affinity estimate (log intensity, higher = more binding, comparable within an allelic series) in assay [12]; 9.3 upbm affinity estimate (log intensity, higher = more binding, comparable within an allelic series) in assay [13]; 9.23 upbm affinity estimate (log intensity, higher = more binding, comparable within an allelic series) in assay [14]; 9.3 upbm affinity estimate (log intensity, higher = more binding, comparable within an allelic series) in assay [15]; 9.27 upbm affinity estimate (log intensity, higher = more binding, comparable within an allelic series) in assay [16]; 9.27 upbm affinity estimate (log intensity, higher = more binding, comparable within an allelic series) in assay [17].

CCCCCAAC: the binding signal in assay [18] was 9.75 upbm affinity estimate (log intensity, higher = more binding, comparable within an allelic series).

Take CGGTGGGC: the binding signal in assay [12] was 9.41 upbm affinity estimate (log intensity, higher = more binding, comparable within an allelic series); in assay [13] it was 9.5 upbm affinity estimate (log intensity, higher = more binding, comparable within an allelic series); in assay [14], 9.39 upbm affinity estimate (log intensity, higher = more binding, comparable within an allelic series); in assay [15] it was 9.14 upbm affinity estimate (log intensity, higher = more binding, comparable within an allelic series); in assay [16] it was 9.14 upbm affinity estimate (log intensity, higher = more binding, comparable within an allelic series); in [17] it was 9.26 upbm affinity estimate (log intensity, higher = more binding, comparable within an allelic series).

For the sequence TCACTTAA, the binding signal in assay [10] is 10.7 upbm affinity estimate (log intensity, higher = more binding, comparable within an allelic series).

Turning to GGCAGGAC, the binding signal is 9.93 upbm affinity estimate (log intensity, higher = more binding, comparable within an allelic series) in assay [18] and 8.98 upbm affinity estimate (log intensity, higher = more binding, comparable within an allelic series) in [9].

For CAGCGGCC, the binding signal is 7.77 upbm affinity estimate (log intensity, higher = more binding, comparable within an allelic series) in assay [2]; 7.75 upbm affinity estimate (log intensity, higher = more binding, comparable within an allelic series) in [4]; 7.78 upbm affinity estimate (log intensity, higher = more binding, comparable within an allelic series) in assay [5]; 7.74 upbm affinity estimate (log intensity, higher = more binding, comparable within an allelic series) in [6]; 7.77 upbm affinity estimate (log intensity, higher = more binding, comparable within an allelic series) in [8].

Turning to CCCTGGCC, the binding signal in assay [11] is 6.7 upbm affinity estimate (log intensity, higher = more binding, comparable within an allelic series).

For the sequence CCCCTGCG, the binding signal in assay [2] is 7.65 upbm affinity estimate (log intensity, higher = more binding, comparable within an allelic series); in assay [4] it was 7.85 upbm affinity estimate (log intensity, higher = more binding, comparable within an allelic series); in [5] it was 7.61 upbm affinity estimate (log intensity, higher = more binding, comparable within an allelic series); in [6], 7.71 upbm affinity estimate (log intensity, higher = more binding, comparable within an allelic series); in assay [8], 7.66 upbm affinity estimate (log intensity, higher = more binding, comparable within an allelic series).

As to GTCTAGAC, the binding signal in assay [18] was 10 upbm affinity estimate (log intensity, higher = more binding, comparable within an allelic series); in assay [9] it was 9.88 upbm affinity estimate (log intensity, higher = more binding, comparable within an allelic series).

The values above are taken from publication PMC11006913.
